Here are results for 40 compounds from the supplement of paper PMC6992640.

The test has as its system UCD52 (cells of a triple-negative basal-like breast cancer xenograft). Put plainly: cell viability of combination (% of vehicle); higher = less cytotoxic. The conditions noted are these: 1 µM; 72 h; partner dose: 10 nM. Here is the method:
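PDX cells were treated for 72 h with each drug at 1 µM plus afatinib (10 nM; 1 µM for WHIM30). Luciferase viability is expressed as percent of vehicle.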
With `COc1cccc2c1C(=O)c1c(O)c3c(c(O)c1C2=O)CC(O)(C(=O)CO)CC3OC1CC(N)C(O)C(C)O1` (stereo not given) [Doxorubicin] + CN(C)C/C=C/C(=O)Nc1cc2c(Nc3ccc(F)c(Cl)c3)ncnc2cc1O[C@H]1CCOC1 [Afatinib], the “cell viability of combination” value turned out to be 28.5.

For the compound `CCCSc1nc(NC2CC2c2ccc(F)c(F)c2)c2nnn(C3CC(OCCO)C(O)C3O)c2n1` (stereo not given) [Ticagrelor] + CN(C)C/C=C/C(=O)Nc1cc2c(Nc3ccc(F)c(Cl)c3)ncnc2cc1O[C@H]1CCOC1 [Afatinib], the “cell viability of combination” value is 72.2.

With `[O-]n1ccccc1=S.[O-]n1ccccc1=S.[Zn+2]` [Zinc Pyrithione] + CN(C)C/C=C/C(=O)Nc1cc2c(Nc3ccc(F)c(Cl)c3)ncnc2cc1O[C@H]1CCOC1 [Afatinib], the “cell viability of combination” value came out at 56.

With `CCCCCOc1ccc(-c2ccc(-c3ccc(C(=O)N[C@H]4C[C@@H](O)[C@@H](O)NC(=O)[C@@H]5[C@@H](O)[C@@H](C)CN5C(=O)[C@H]([C@@H](C)O)NC(=O)[C@H]([C@H](O)[C@@H](O)c5ccc(O)cc5)NC(=O)[C@@H]5C[C@@H](O)CN5C(=O)[C@H]([C@@H](C)O)NC4=O)cc3)cc2)cc1` [Anidulafungin] + CN(C)C/C=C/C(=O)Nc1cc2c(Nc3ccc(F)c(Cl)c3)ncnc2cc1O[C@H]1CCOC1 [Afatinib], the “cell viability of combination” value came to 68.6.

For `CC(C)(C)Cn1c(N)nc2ccc(-c3[nH]c(C(C)(C)C)nc3-c3ccc(F)cc3)nc21.CS(=O)(=O)O.CS(=O)(=O)O` + CN(C)C/C=C/C(=O)Nc1cc2c(Nc3ccc(F)c(Cl)c3)ncnc2cc1O[C@H]1CCOC1 [Afatinib], the “cell viability of combination” value stood at 30.3.

As to `CCC(NC(=O)C(C)NC)C(=O)N1CC(O)CC1Cc1c(-c2[nH]c3cc(F)ccc3c2CC2CC(O)CN2C(=O)C(CC)NC(=O)C(C)NC)[nH]c2cc(F)ccc12` (stereo not given) + CN(C)C/C=C/C(=O)Nc1cc2c(Nc3ccc(F)c(Cl)c3)ncnc2cc1O[C@H]1CCOC1 [Afatinib], the “cell viability of combination” value amounted to 53.5.

As for `COc1cc2nccc(Oc3ccc(NC(=O)C4(C(=O)Nc5ccc(F)cc5)CC4)cc3)c2cc1OC.O=C(O)CC(O)C(=O)O` [Cabozantinib malate (XL184)] + CN(C)C/C=C/C(=O)Nc1cc2c(Nc3ccc(F)c(Cl)c3)ncnc2cc1O[C@H]1CCOC1 [Afatinib], the “cell viability of combination” value was determined as 64.7.

On to `COc1cc(C(=O)NS(=O)(=O)c2ccccc2C)ccc1Cc1cn(C)c2ccc(NC(=O)OC3CCCC3)cc12` [Zafirlukast] + CN(C)C/C=C/C(=O)Nc1cc2c(Nc3ccc(F)c(Cl)c3)ncnc2cc1O[C@H]1CCOC1 [Afatinib], for which the “cell viability of combination” value came to 71.6.

On to `Cl.Cl.Fc1ccc(C(c2ccc(F)cc2)N2CCN(CC=Cc3ccccc3)CC2)cc1` [Flunarizine 2HCl] + CN(C)C/C=C/C(=O)Nc1cc2c(Nc3ccc(F)c(Cl)c3)ncnc2cc1O[C@H]1CCOC1 [Afatinib], for which the “cell viability of combination” value was 77.

Regarding `CC(NCCCc1cccc(C(F)(F)F)c1)c1cccc2ccccc12` (stereo not given) [Cinacalcet] + CN(C)C/C=C/C(=O)Nc1cc2c(Nc3ccc(F)c(Cl)c3)ncnc2cc1O[C@H]1CCOC1 [Afatinib], the “cell viability of combination” value is 59.9.

For the compound `COC1=C(OC)C(=O)C(CCCCCCCCCCO)=C(C)C1=O` [Idebenone] + CN(C)C/C=C/C(=O)Nc1cc2c(Nc3ccc(F)c(Cl)c3)ncnc2cc1O[C@H]1CCOC1 [Afatinib], the “cell viability of combination” value was found to be 62.7.

Consider `CCN(CC)CCNC(=O)c1c(C)[nH]c(C=C2C(=O)Nc3ccc(F)cc32)c1C` [Sunitinib] + CN(C)C/C=C/C(=O)Nc1cc2c(Nc3ccc(F)c(Cl)c3)ncnc2cc1O[C@H]1CCOC1 [Afatinib], for which the “cell viability of combination” value is 50.4.

On to `COc1cc(Nc2c(C#N)cnc3cc(OCCCN4CCN(C)CC4)c(OC)cc23)c(Cl)cc1Cl` [Bosutinib (SKI-606)] + CN(C)C/C=C/C(=O)Nc1cc2c(Nc3ccc(F)c(Cl)c3)ncnc2cc1O[C@H]1CCOC1 [Afatinib], for which the “cell viability of combination” value turned out to be 25.9.

`Clc1ccc(COC(Cn2ccnc2)c2ccc(Cl)cc2Cl)cc1.O=[N+]([O-])O` (stereo not given) [Econazole nitrate] + CN(C)C/C=C/C(=O)Nc1cc2c(Nc3ccc(F)c(Cl)c3)ncnc2cc1O[C@H]1CCOC1 [Afatinib]: the “cell viability of combination” value came out at 62.2.

`CCCCc1oc2ccc(NS(C)(=O)=O)cc2c1C(=O)c1ccc(OCCCN(CCCC)CCCC)cc1` [Dronedarone] + CN(C)C/C=C/C(=O)Nc1cc2c(Nc3ccc(F)c(Cl)c3)ncnc2cc1O[C@H]1CCOC1 [Afatinib]: the “cell viability of combination” value came out at 57.7.

For the compound `Cc1cc(-n2c(=O)[nH]c(=O)n(C)c2=O)ccc1Oc1ccc(SC(F)(F)F)cc1` [Toltrazuril] + CN(C)C/C=C/C(=O)Nc1cc2c(Nc3ccc(F)c(Cl)c3)ncnc2cc1O[C@H]1CCOC1 [Afatinib], the “cell viability of combination” value turned out to be 76.1.

For the compound `CN(C(=O)CN(CCO)CC(=O)N(C)C(C)(C)Cc1ccccc1)C(C)(C)Cc1ccccc1` [Oxethazaine] + CN(C)C/C=C/C(=O)Nc1cc2c(Nc3ccc(F)c(Cl)c3)ncnc2cc1O[C@H]1CCOC1 [Afatinib], the “cell viability of combination” value was found to be 62.9.

For `COc1cc2nccc(Oc3ccc(NC(=O)Nc4cc(C)on4)c(Cl)c3)c2cc1OC` [Tivozanib (AV-951)] + CN(C)C/C=C/C(=O)Nc1cc2c(Nc3ccc(F)c(Cl)c3)ncnc2cc1O[C@H]1CCOC1 [Afatinib], the “cell viability of combination” value came out at 40.2.

For the compound `COc1cc2ncnc(Nc3ccc(F)c(Cl)c3)c2cc1NC(=O)C=CCN1CCCCC1` + CN(C)C/C=C/C(=O)Nc1cc2c(Nc3ccc(F)c(Cl)c3)ncnc2cc1O[C@H]1CCOC1 [Afatinib], the “cell viability of combination” value was 33.

As for `Cc1nc(Nc2ncc(C(=O)Nc3c(C)cccc3Cl)s2)cc(N2CCN(CCO)CC2)n1` + CN(C)C/C=C/C(=O)Nc1cc2c(Nc3ccc(F)c(Cl)c3)ncnc2cc1O[C@H]1CCOC1 [Afatinib], the “cell viability of combination” value was determined as 27.6.

Turning to `COC(=O)c1ccc2c(c1)NC(=O)C2=C(Nc1ccc(N(C)C(=O)CN2CCN(C)CC2)cc1)c1ccccc1` [Nintedanib (BIBF 1120)] + CN(C)C/C=C/C(=O)Nc1cc2c(Nc3ccc(F)c(Cl)c3)ncnc2cc1O[C@H]1CCOC1 [Afatinib], the “cell viability of combination” value turned out to be 19.6.

With `COC(=O)NC(C(=O)NC(Cc1ccccc1)C(O)CN(Cc1ccc(-c2ccccn2)cc1)NC(=O)C(NC(=O)OC)C(C)(C)C)C(C)(C)C` (stereo not given) [Atazanavir] + CN(C)C/C=C/C(=O)Nc1cc2c(Nc3ccc(F)c(Cl)c3)ncnc2cc1O[C@H]1CCOC1 [Afatinib], the “cell viability of combination” value came out at 56.9.

As to `COc1cc2nccc(Oc3ccc(NC(=O)NC4CC4)c(Cl)c3)c2cc1C(N)=O` [Lenvatinib (E7080)] + CN(C)C/C=C/C(=O)Nc1cc2c(Nc3ccc(F)c(Cl)c3)ncnc2cc1O[C@H]1CCOC1 [Afatinib], the “cell viability of combination” value turned out to be 39.8.

As to `C1=C\COCc2cc(ccc2OCCN2CCCC2)Nc2nccc(n2)-c2cccc(c2)COC/1` [Pacritinib] + CN(C)C/C=C/C(=O)Nc1cc2c(Nc3ccc(F)c(Cl)c3)ncnc2cc1O[C@H]1CCOC1 [Afatinib], the “cell viability of combination” value was 47.9.

Consider `CC[C@@]1(O)C(=O)OCc2c1cc1n(c2=O)Cc2cc3c(CN(C)C)c(O)ccc3nc2-1.Cl` [Topotecan HCl] + CN(C)C/C=C/C(=O)Nc1cc2c(Nc3ccc(F)c(Cl)c3)ncnc2cc1O[C@H]1CCOC1 [Afatinib], for which the “cell viability of combination” value amounted to 66.5.

For `C#Cc1cccc(Nc2ncnc3cc(OCCOC)c(OCCOC)cc23)c1.Cl` [Erlotinib Hydrochloride] + CN(C)C/C=C/C(=O)Nc1cc2c(Nc3ccc(F)c(Cl)c3)ncnc2cc1O[C@H]1CCOC1 [Afatinib], the “cell viability of combination” value came out at 54.5.

For the compound `CC(C)C1=CC(=C2NNC(=O)N2c2ccc3c(ccn3C)c2)C(=O)C=C1O` [Ganetespib (STA-9090)] + CN(C)C/C=C/C(=O)Nc1cc2c(Nc3ccc(F)c(Cl)c3)ncnc2cc1O[C@H]1CCOC1 [Afatinib], the “cell viability of combination” value was 30.9.

For the compound `Cl.Clc1ccccc1CN1CCc2sccc2C1` [Ticlopidine HCl] + CN(C)C/C=C/C(=O)Nc1cc2c(Nc3ccc(F)c(Cl)c3)ncnc2cc1O[C@H]1CCOC1 [Afatinib], the “cell viability of combination” value stood at 75.9.

Turning to `CN1CCCC1CCOC(C)(c1ccccc1)c1ccc(Cl)cc1.O=C(O)C=CC(=O)O` (stereo not given) [Clemastine Fumarate] + CN(C)C/C=C/C(=O)Nc1cc2c(Nc3ccc(F)c(Cl)c3)ncnc2cc1O[C@H]1CCOC1 [Afatinib], the “cell viability of combination” value is 65.2.

Turning to `Br.Cc1ccc(Sc2ccccc2N2CCNCC2)c(C)c1` + CN(C)C/C=C/C(=O)Nc1cc2c(Nc3ccc(F)c(Cl)c3)ncnc2cc1O[C@H]1CCOC1 [Afatinib], the “cell viability of combination” value was determined as 55.4.

`CNCCC(Oc1cccc2ccccc12)c1cccs1.Cl` (stereo not given) [Duloxetine HCl] + CN(C)C/C=C/C(=O)Nc1cc2c(Nc3ccc(F)c(Cl)c3)ncnc2cc1O[C@H]1CCOC1 [Afatinib]: the “cell viability of combination” value came out at 59.8.

Regarding `CC[C@@H]1/C=C(\C)C[C@H](C)C[C@H](OC)[C@H]2O[C@@](O)(C(=O)C(=O)N3CCCC[C@H]3C(=O)O[C@H](/C(C)=C/[C@@H]3CC[C@H](Cl)[C@H](OC)C3)[C@H](C)[C@@H](O)CC1=O)[C@H](C)C[C@@H]2OC` [Pimecrolimus] + CN(C)C/C=C/C(=O)Nc1cc2c(Nc3ccc(F)c(Cl)c3)ncnc2cc1O[C@H]1CCOC1 [Afatinib], the “cell viability of combination” value was 70.7.

Consider `Cl.Fc1ccc(C2CCNCC2COc2ccc3c(c2)OCO3)cc1` (stereo not given) [Paroxetine HCl] + CN(C)C/C=C/C(=O)Nc1cc2c(Nc3ccc(F)c(Cl)c3)ncnc2cc1O[C@H]1CCOC1 [Afatinib], for which the “cell viability of combination” value amounted to 60.4.

As to `COc1cc2c(Nc3ccc(Br)cc3F)ncnc2cc1OCC1CCN(C)CC1` [Vandetanib (ZD6474)] + CN(C)C/C=C/C(=O)Nc1cc2c(Nc3ccc(F)c(Cl)c3)ncnc2cc1O[C@H]1CCOC1 [Afatinib], the “cell viability of combination” value came to 36.2.

Regarding `C=C1C(=CC=C2CCCC3(C)C2CCC3C(C)CCCC(C)(C)O)CC(O)CC1O` (stereo not given) [Calcitriol] + CN(C)C/C=C/C(=O)Nc1cc2c(Nc3ccc(F)c(Cl)c3)ncnc2cc1O[C@H]1CCOC1 [Afatinib], the “cell viability of combination” value was determined as 43.3.

As to `CC(C)COc1ccc(CNC(=O)N(Cc2ccc(F)cc2)C2CCN(C)CC2)cc1` [Pimavanserin] + CN(C)C/C=C/C(=O)Nc1cc2c(Nc3ccc(F)c(Cl)c3)ncnc2cc1O[C@H]1CCOC1 [Afatinib], the “cell viability of combination” value worked out at 65.2.

As for `O=C(O)CO.[NH2-].[NH2-].[Pt+2]` [Nedaplatin] + CN(C)C/C=C/C(=O)Nc1cc2c(Nc3ccc(F)c(Cl)c3)ncnc2cc1O[C@H]1CCOC1 [Afatinib], the “cell viability of combination” value came out at 82.6.

Turning to `CCOc1cc2ncc(C#N)c(Nc3ccc(OCc4ccccn4)c(Cl)c3)c2cc1NC(=O)C=CCN(C)C` [Neratinib (HKI-272)] + CN(C)C/C=C/C(=O)Nc1cc2c(Nc3ccc(F)c(Cl)c3)ncnc2cc1O[C@H]1CCOC1 [Afatinib], the “cell viability of combination” value is 50.9.

Regarding `CCOC(=O)C1=C(COCCN)NC(C)=C(C(=O)OC)C1c1ccccc1Cl.O=S(=O)(O)c1ccccc1` (stereo not given) [Amlodipine Besylate] + CN(C)C/C=C/C(=O)Nc1cc2c(Nc3ccc(F)c(Cl)c3)ncnc2cc1O[C@H]1CCOC1 [Afatinib], the “cell viability of combination” value came out at 83.6.

Turning to `CN1CCN(CCCN2c3ccccc3Sc3ccc(C(F)(F)F)cc32)CC1.Cl.Cl` [Trifluoperazine 2HCl] + CN(C)C/C=C/C(=O)Nc1cc2c(Nc3ccc(F)c(Cl)c3)ncnc2cc1O[C@H]1CCOC1 [Afatinib], the “cell viability of combination” value came to 73.1.
